Inconclusive results are not listed. A number with no mark means an inactive call. The call rests on the fitted dose curve; in most records, active means well fitted cell-killing curve with a large enough effect in the repeat runs; inconclusive means weak or mixed curves, or effect the other way; inactive means flat fitted curve, though single readings scatter.
On the % scale 0 is the no-effect control and ±100 the full control effect.

This assay can be described thus: qHTS assay to identify small molecule antagonists of the androgen receptor (AR) signaling pathway using the MDA cell line - cell viability counter screen (AID 743041; further: nearly all actives have a fitted effect of over 45% in size). As to conditions: MDA-kb2 viability, CellTiter-Fluor, 16 h, cells co-treated with R1881 androgen agonist; series mostly up to 70.3 µM; viability change, negative = cytotoxic: at the top concentration. The essentials:
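Same-well cytotoxicity was assessed by CellTiter-Fluor in MDA-kb2 AR-luc cells after 16 h of compound treatment under R1881 agonism.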
Turning to `OC(CN1CCCCC1)c1cc(-c2ccccc2)on1` (stereo unspecified), the “viability change, negative = cytotoxic” value was -0.96%.

Turning to `CCCCCCCCCCCCCCCC(=O)OC[C@@H](NC(=O)C(Cl)Cl)[C@H](O)c1ccc([N+](=O)[O-])cc1`, the “viability change, negative = cytotoxic” value is -2.75%. Turning to `NC(=O)c1ccc[n+]([C@@H]2O[C@H](COP(=O)([O-])OP(=O)(O)OC[C@H]3O[C@@H](n4cnc5c(N)ncnc54)[C@H](O)[C@@H]3O)[C@@H](O)[C@H]2O)c1`, the “viability change, negative = cytotoxic” value was 8.22% [at 32.5 µM].

Turning to `C=C1CC[C@H](O)CC1=C/C=C1\CCC[C@]2(C)[C@@H]([C@H](C)CC[C@@H](O)C(C)(C)O)CC[C@@H]12`, the “viability change, negative = cytotoxic” value was -2.28%. Turning to `N#CC(c1ccc(Cl)cc1)c1c(Cl)cc(-n2ncc(=O)[nH]c2=O)cc1Cl` (stereo unspecified), the “viability change, negative = cytotoxic” value was -9.82%. In the case of `CN(C)CCOc1ccccc1Cc1ccccc1` (tested in a mixture with another compound), the “viability change, negative = cytotoxic” value is 3.94%. Consider `CNC(=O)c1c(I)c(C(=O)NCC(=O)Nc2c(I)c(C(=O)O)c(I)c(C(=O)NCCO)c2I)c(I)c(N(C)C(C)=O)c1I`, for which the “viability change, negative = cytotoxic” value is 2.69%. With `Nc1nc2c(c(=O)[nH]1)N(C=O)C(CNc1ccc(C(=O)N[C@@H](CCC(=O)O)C(=O)O)cc1)CN2` (stereo partly specified), the “viability change, negative = cytotoxic” value is 8.89% [at 32.5 µM]. Then `C[C@@H]1C[C@H]2[C@@H]3CCC4=CC(=O)C=C[C@]4(C)[C@@]3(F)[C@@H](O)C[C@]2(C)[C@@]1(O)C(=O)COC(=O)c1cccc(S(=O)(=O)O)c1`, with -0.432%; and `COc1ccc(C[C@H](C)NC[C@@H](O)c2ccc(O)c(NC=O)c2)cc1`, with 4.58%. As for `OC[C@H]1O[C@@H](O[C@H]2[C@H](O)[C@@H](O)[C@H](O)O[C@@H]2CO)[C@H](O)[C@@H](O)[C@@H]1O`, the “viability change, negative = cytotoxic” value was 7.43%.

Source of the values: PubChem BioAssay (Tox21).
